Measurements as given in PubChem BioAssay AID2242 (National Center for Advancing Translational Sciences (NCATS), 2010).
About 720 (0.36%) of roughly 200,000 compounds were called active. Another 8% or so got no clear call; they are omitted. The list shows a part of the results. A number with no mark means an inactive call. Calls come from the whole dose curve; as a rule, active = well fitted activation curve with a large enough effect; inconclusive = small, poorly fitted or top-dose-only effect, or effect the other way, or another doubt; inactive = flat fitted curve, though single readings scatter.

These compounds were tested against Lysosomal alpha-glucosidase (Homo sapiens) (UniProt P10253) (assay: qHTS Assay for Activators of Human alpha-Glucosidase as a Potential Chaperone Treatment of Pompe Disease). Conditions: purified enzyme, 4-MU-alpha-glucoside fluorescence, 20 min; series mostly up to 76.9 µM; activity change, positive = activation: at the top concentration.
Outline: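 Fluorogenic assay, 4 nM enzyme, 400 uM 4-methylumbelliferyl-[…], pH 5.0 citrate/phosphate buffer with 0.005% Tween-20, compounds up to 77 uM, 20 min at room temperature. NaOH/glycine stop, Ex 365/Em 440 nm; AC50 from Hill fits.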
Note: nearly all actives have a fitted effect of over 80% in size.
Potency is the fitted concentration of half-maximal effect.
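Throughout, for activity change, positive = activation: 0% = no enzyme basal signal and 100% = uninhibited enzyme activity.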

| Structure (SMILES) | Potency | activity change, positive = activation [%] |
| --- | --- | --- |
| Cc1ccc(-n2c(=O)c(C#N)cc3c(=O)n4ccccc4nc32)cc1 | 25.1 µM (active) | – |
| Nc1c(C(=O)NCCN2CCOCC2)c2nc3ccccc3nc2n1CCc1ccccc1F | 39.8 µM (active) | – |
| N#Cc1c(C(F)(F)F)cc(-c2ccccc2)[nH]c1=O | 35.5 µM (active) | – |
| CC(=O)Oc1ccc2cc(-c3nc4ccccc4n3C)c(=O)oc2c1 | 35.5 µM (active) | – |
| Cc1cc(NCCCCO)n2c(nc3ccccc32)c1C#N | 35.5 µM (active) | – |
| CCOC(=O)c1cc2c(s1)-c1c(C)cccc1OC2 | 35.5 µM (active) | – |
| COc1ccc2cc3cc(C(=O)NCCN4CCN(Cc5ccccc5)CC4)oc3nc2c1 | 28.2 µM (active) | – |
| CCCCn1nc(C(=O)Oc2ccc3c(C)cc(=O)oc3c2)c2ccccc2c1=O | 35.5 µM (active) | – |
| CCOC(=O)c1oc2ccccc2c1NC(=O)COc1ccc(F)cc1 | 35.5 µM (active) | – |
| O=C(Oc1cc2oc(=O)c3c(c2cc1Cl)CCCC3)c1cccs1 | 31.6 µM (active) | – |
| CCCn1c(=N)c(C(=O)NC2CCCC2)cc2c(=O)n3cccc(C)c3nc21 | 28.2 µM (active) | – |
| CNc1nc(-c2ccccc2)cc(C)c1S(C)(=O)=O | 28.2 µM (active) | – |
| COc1ccccc1[C@@H]1C(c2cccc(Cl)c2)=NN(c2ccc(Br)cc2)[C@H]1C(=O)N1CCOC1=O | 31.6 µM (active) | – |
| CCOc1ccc(CN2CCN(Cc3[nH]c4ccc(OC)cc4c3C)CC2CCO)cc1 (stereo not drawn) | – | 4.1e-05 |
| O=[N+]([O-])c1cccc(Nc2c3ccccc3nc3ccccc23)c1 | 28.2 µM (active) | – |
| CC1=C(C(=O)Nc2ccccn2)C(c2cn(C)nc2C)C2=C(CCCC2=O)N1 (stereo not drawn) | 28.2 µM (active) | – |
| O=C(O)CCn1cc(C2CC(c3ccccc3)=NN2c2ccccc2)c(-c2ccccc2)n1 (stereo not drawn) | 31.6 µM (active) | – |
| CN(C)Cc1c(O)ccc2c3c(c(=O)oc12)CCCCC3 | 35.5 µM (active) | – |
| CCOCCCn1c(=NC(C)=O)c(C#N)cc2c(=O)n3cccc(C)c3nc21 | 31.6 µM (active) | – |
| COC(=O)C1=CN(CC2CCCO2)C=C(C(=O)OC)C1c1cc(OC)c(OC)c(OC)c1 (stereo not drawn) | 35.5 µM (active) | – |
| CC(C)N(C(=O)COC(=O)c1cc(Cl)cc(Cl)c1N)C(C)C | 35.5 µM (active) | – |

| Structure (SMILES) | Potency | activity change, positive = activation [%] |
| --- | --- | --- |
| CCCc1cc(NCCCCO)n2c(nc3ccccc32)c1C#N | 35.5 µM (active) | – |
| CCNc1nc2nc3ccc(C)cn3c(=O)c2cc1C(=O)NCC1CCCO1 (stereo not drawn) | 35.5 µM (active) | – |
| CCOC(=O)C1=C(C)NC2=C(C(=O)CC(C)(C)C2)C1c1cccc(C)n1 (stereo not drawn) | 35.5 µM (active) | – |
| CSc1nnc(-c2cccn(Cc3ccccc3)c2=O)o1 | 35.5 µM (active) | – |
| CCOC(=O)c1cc2c(=O)n3ccccc3nc2n(Cc2ccco2)c1=NC(=O)c1ccccc1OC | 31.6 µM (active) | – |
| CCOC(=O)c1sc2c(c1C)C(c1cccs1)C1=C(CCCC1=O)N2 (stereo not drawn) | 25.1 µM (active) | – |
| COc1cc2c(cc1OC)C(C)N(C(=O)c1cc3c(s1)-c1ccccc1OC3)CC2 (stereo not drawn) | 39.8 µM (active) | – |
| COC(=O)C1=CN(Cc2cccs2)C=C(C(=O)OC)C1c1ccc(OC)cc1OC | 35.5 µM (active) | – |
| Cc1c(-c2cccc(NC(=O)c3cccs3)c2)nc2ncccn12 | 31.6 µM (active) | – |
| CNc1oc(/C=C/c2ccccc2)nc1C#N | 35.5 µM (active) | – |
| CC1CCN(c2oc(-c3cccc4ccccc34)nc2C#N)CC1 | 25.1 µM (active) | – |
| CCCCn1c(NS(=O)(=O)c2ccc(C)cc2)c(S(=O)(=O)c2ccccc2)c2nc3ccccc3nc21 | 50.1 µM (active) | – |
| c1ccc2c(N3CCOCC3)nc(N3CCOCC3)nc2c1 | 28.2 µM (active) | – |
| Cc1c(O)ccc2c3c(c(=O)oc12)CCCC3 | 35.5 µM (active) | – |
| Cc1cc(NC(C)C)n2c(nc3ccccc32)c1C#N | 35.5 µM (active) | – |
| COc1ccc2nc(N3CCOCC3)cc(C)c2c1 | 39.8 µM (active) | – |
| Cc1cc(N2CCOCC2)nc2cc(O)ccc12 | 28.2 µM (active) | – |
| Cc1c(-c2cccc(NC(=O)c3ccco3)c2)nc2ncccn12 | 35.5 µM (active) | – |
| COC(=O)Cc1c(C)c2ccc(OC(=O)c3ccco3)cc2oc1=O | 35.5 µM (active) | – |
| CCN(CC)CCCNC(=O)CCC(=O)Nc1ccc2nc(N3CCC(C)CC3)cc(C)c2c1 | 39.8 µM (active) | – |
| CN1CCCc2cc(C#N)c(=O)[nH]c21 | 39.8 µM (active) | – |

| Structure (SMILES) | Potency | activity change, positive = activation [%] |
| --- | --- | --- |
| COc1ccc(/C=C/c2nnc(NC(=O)COc3cccc(C)c3)s2)cc1 | 31.6 µM (active) | – |
| COc1cc(C(=O)Nc2cc(-c3cn4cccnc4n3)ccc2C)cc(OC)c1OC | 35.5 µM (active) | – |
| CCCCN(CC)CCCNC(=O)c1cc2cc3ccc(OC)cc3nc2o1 | 31.6 µM (active) | – |
| NC(=O)c1cc2ccc(O)cc2oc1=NCc1ccccc1 | 35.5 µM (active) | – |
| COc1ccc2cc3cc(C(=O)NC(C)C)oc3nc2c1 | 28.2 µM (active) | – |
| N#Cc1c(-c2ccco2)cc(-c2ccccn2)nc1N | 28.2 µM (active) | – |
| CCOC(=O)c1c(N)n(C2CC(C)(C)NC(C)(C)C2)c2nc3ccccc3nc12 | 31.6 µM (active) | – |
| CCOC(=O)c1cnc2cc(C)ccn2c1=O | 35.5 µM (active) | – |
| CCN(CC)c1cc(C)c2cc(NC(=O)CNC(C)=O)ccc2n1 | 35.5 µM (active) | – |
| O=C(O)c1cccc(NC(=O)C2C3C=CC(C3)C2C(=O)O)c1 (stereo not drawn) | 31.6 µM (active) | – |
| COc1ccc2cc3cc(C(=O)NCCN4CCN(c5ccccc5F)CC4)oc3nc2c1 | 35.5 µM (active) | – |
| Cc1ccc(C2N(C)c3ccccc3-c3nc4ccccc4n32)o1 (stereo not drawn) | 39.8 µM (active) | – |
| O=c1[nH]cnc2nc(-c3ccccc3)c(-c3ccccc3)nc12 | 35.5 µM (active) | – |
| CN1CCc2c(sc3c2C(=O)NC(c2ccco2)N3)C1 (stereo not drawn) | 31.6 µM (active) | – |
| O=C(NC1CCC(O)CC1)c1cc(-c2ccco2)nc2ccccc12 (stereo not drawn) | 39.8 µM (active) | – |
| COc1cccc(C2C(C#N)=C(C)NC3=C2C(=O)CC(C)(C)C3)c1 (stereo not drawn) | 39.8 µM (active) | – |
| CC(=O)Oc1ccc2c(C)cc(=O)[nH]c2c1 | 20 µM (active) | – |
| CCc1cc(=O)n2c([nH]c3ccccc32)c1C#N | 28.2 µM (active) | – |
| Cc1c2c(n3c(nc4ccccc43)c1C#N)N(CCCN(C)C)CC2 | 35.5 µM (active) | – |
| CCN(CC)C(=O)c1cc2c(=O)n3ccccc3nc2s1 | 31.6 µM (active) | – |
| CCCCc1c(C)c(C#N)c2[nH]c3ccccc3n2c1=O | 22.4 µM (active) | – |
